What all share (parameters): scale not given: direction of the effect not stated beside the values
Experiment [1] addresses Protein translocase subunit SecA (Escherichia coli (strain K12)) (UniProt P10408). The experiment in a line: Assay to Identify E. coli SecA ATPase Inhibitors. It counts as functional. Particulars: 30 µM.
The target of experiment [2] is T1, Ubiquitin-activating enzyme e1, putative (Leishmania donovani (strain BPK282A1)) (UniProt E9BSI1).
T1 sequence (whole entry): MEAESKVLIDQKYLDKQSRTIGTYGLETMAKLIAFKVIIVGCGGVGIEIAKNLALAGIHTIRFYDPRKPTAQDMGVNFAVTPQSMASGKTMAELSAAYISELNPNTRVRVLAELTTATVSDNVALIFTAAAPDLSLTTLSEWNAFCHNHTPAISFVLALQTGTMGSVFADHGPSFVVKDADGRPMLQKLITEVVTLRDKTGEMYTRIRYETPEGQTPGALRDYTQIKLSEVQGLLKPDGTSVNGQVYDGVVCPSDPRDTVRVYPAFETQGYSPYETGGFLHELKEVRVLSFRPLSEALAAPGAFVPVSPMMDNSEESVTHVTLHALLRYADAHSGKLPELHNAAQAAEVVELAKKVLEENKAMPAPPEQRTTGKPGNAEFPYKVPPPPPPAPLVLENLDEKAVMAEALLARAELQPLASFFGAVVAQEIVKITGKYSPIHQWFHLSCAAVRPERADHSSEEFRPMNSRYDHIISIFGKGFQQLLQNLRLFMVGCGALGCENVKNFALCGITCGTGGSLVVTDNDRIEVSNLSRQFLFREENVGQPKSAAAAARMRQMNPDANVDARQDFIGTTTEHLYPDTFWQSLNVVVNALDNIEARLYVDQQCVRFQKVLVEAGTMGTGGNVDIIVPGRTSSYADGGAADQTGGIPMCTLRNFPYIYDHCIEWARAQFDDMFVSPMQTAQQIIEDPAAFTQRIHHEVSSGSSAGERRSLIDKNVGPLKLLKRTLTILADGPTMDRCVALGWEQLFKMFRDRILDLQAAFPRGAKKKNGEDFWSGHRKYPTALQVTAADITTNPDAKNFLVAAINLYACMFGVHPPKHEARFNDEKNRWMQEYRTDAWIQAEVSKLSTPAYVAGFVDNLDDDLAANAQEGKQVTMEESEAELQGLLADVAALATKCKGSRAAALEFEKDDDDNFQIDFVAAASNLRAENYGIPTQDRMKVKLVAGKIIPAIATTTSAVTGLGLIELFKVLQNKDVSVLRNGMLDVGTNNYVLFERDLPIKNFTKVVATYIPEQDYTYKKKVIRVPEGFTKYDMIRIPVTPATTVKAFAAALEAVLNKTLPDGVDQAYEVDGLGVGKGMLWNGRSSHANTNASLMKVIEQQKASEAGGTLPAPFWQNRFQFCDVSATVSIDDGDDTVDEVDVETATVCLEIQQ
As to the kind of experiment: Leishmania donovani Ubiquitin Activating Enzyme (LdE1). It counts as functional. To be noted: 30 µM.

Experiment [3] deals with Sialic acid-binding Ig-like lectin 9 (Homo sapiens) (UniProt Q9Y336). As to the kind of experiment: Hs-Siglec9 ALPHAscreen SOP 20170721. To be noted: 10 µM. (In general: In Alpha technology, singlet oxygen from a donor bead excites a nearby acceptor bead.)
For experiment [4], the system named is Trypanosoma cruzi. As to the kind of experiment: Trypanosoma cruzi phosphomannomutase and mannose-1-phosphate guanylyltransferase assay. The class given is functional. To be noted: 10 µM.
The target of experiment [5] is T2, Arginase-2, mitochondrial (Homo sapiens) (UniProt P78540).
T2 sequence (whole entry): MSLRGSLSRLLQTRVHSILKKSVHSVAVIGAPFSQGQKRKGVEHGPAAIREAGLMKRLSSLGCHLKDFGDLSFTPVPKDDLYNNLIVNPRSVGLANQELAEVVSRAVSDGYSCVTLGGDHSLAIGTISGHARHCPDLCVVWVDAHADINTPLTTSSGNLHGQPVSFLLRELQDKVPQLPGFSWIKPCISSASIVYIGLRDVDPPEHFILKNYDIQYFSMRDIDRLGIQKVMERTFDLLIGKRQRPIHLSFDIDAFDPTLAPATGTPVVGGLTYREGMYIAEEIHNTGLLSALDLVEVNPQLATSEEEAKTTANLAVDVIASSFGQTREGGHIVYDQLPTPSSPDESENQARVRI
The experiment in a line: in vitro enzyme assay to detect the production of urea directly proportional to the activity of Arginase II. Further: in the data most compounds retested in dose-response had high values. The class given is functional. To be noted: 33.3 µM.

For experiment [6], the target named is T3, Proteasome subunit beta (Trypanosoma cruzi) (UniProt O96673).
T3 sequence (whole entry): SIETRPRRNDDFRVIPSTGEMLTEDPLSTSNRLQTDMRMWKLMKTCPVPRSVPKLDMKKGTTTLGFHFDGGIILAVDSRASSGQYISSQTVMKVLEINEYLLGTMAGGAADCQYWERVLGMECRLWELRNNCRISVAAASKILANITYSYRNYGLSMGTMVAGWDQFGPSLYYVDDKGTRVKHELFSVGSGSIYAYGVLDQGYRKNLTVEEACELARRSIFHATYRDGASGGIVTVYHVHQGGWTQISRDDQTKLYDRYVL
The experiment in a line: Trypanosoma cruzi proteasome chymotrypsin-like activity (TcProtChymo) assay. Further: in the data most compounds retested in dose-response had high values. Particulars: 9.37 µM. It counts as functional.

Experiment [7] is filed under the species Homo sapiens. The experiment in a line: To identify inhibition of the IFN signalling (Jak-Stat) pathway via expression of an eGFP reporter gene under the control of an IFN-stimulated response element (ISRE) containing MxA promoter. To be noted: 30 µM. The class given is functional. (In general: Reporter assays use an easily measured gene product as a stand-in for the process of interest.)

For experiment [8], the target named is T4, Tyrosyl-tRNA synthetase, putative (Trypanosoma cruzi (strain CL Brener)) (UniProt Q4DSP6).
T4 sequence (whole entry): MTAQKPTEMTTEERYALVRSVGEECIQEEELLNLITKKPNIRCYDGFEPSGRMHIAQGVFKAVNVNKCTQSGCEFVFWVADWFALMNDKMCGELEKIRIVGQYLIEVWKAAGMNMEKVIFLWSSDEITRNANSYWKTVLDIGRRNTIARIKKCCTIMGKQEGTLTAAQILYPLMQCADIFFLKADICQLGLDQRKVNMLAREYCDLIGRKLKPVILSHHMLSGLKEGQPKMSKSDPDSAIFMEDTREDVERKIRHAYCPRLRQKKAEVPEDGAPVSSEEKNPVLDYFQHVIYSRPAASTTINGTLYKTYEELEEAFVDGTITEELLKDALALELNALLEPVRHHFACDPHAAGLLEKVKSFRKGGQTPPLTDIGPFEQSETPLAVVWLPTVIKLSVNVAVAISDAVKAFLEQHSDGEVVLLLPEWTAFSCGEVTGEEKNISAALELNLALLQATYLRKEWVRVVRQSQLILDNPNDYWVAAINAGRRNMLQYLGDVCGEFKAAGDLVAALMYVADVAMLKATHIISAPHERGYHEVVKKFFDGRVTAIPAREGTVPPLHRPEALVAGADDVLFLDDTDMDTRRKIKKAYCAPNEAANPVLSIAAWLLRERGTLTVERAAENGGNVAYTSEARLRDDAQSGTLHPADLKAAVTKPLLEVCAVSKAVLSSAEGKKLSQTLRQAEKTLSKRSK
As to the kind of experiment: Trypanosoma cruzi tyrosyl tRNA synthetase (TcYRS) _High Tyrosine SOP. Further: in the data most compounds retested in dose-response had high values. The class given is functional. Particulars: 30 µM.

The target of experiment [9] is T4, Tyrosyl-tRNA synthetase, putative (Trypanosoma cruzi (strain CL Brener)). As to the kind of experiment: Trypanosoma cruzi tyrosyl tRNA synthetase (TcYRS) SOP. To be noted: 30 µM. The class given is functional.
For experiment [10], the target named is Chromo domain-containing protein 1 (Saccharomyces cerevisiae (strain ATCC 204508 / S288c) (Baker's yeast)) (UniProt P32657). The experiment in a line: ScCHD-1 Enzyme Inhibition Assay. Further: in the data most compounds retested in dose-response had high values. To be noted: 30 µM. It counts as functional.

Molecules are shown by their SMILES. For part of these data: Potency and affinity values are given separately.

Sequence of Sialic acid-binding Ig-like lectin 9 (Homo sapiens) (Q9Y336 whole entry): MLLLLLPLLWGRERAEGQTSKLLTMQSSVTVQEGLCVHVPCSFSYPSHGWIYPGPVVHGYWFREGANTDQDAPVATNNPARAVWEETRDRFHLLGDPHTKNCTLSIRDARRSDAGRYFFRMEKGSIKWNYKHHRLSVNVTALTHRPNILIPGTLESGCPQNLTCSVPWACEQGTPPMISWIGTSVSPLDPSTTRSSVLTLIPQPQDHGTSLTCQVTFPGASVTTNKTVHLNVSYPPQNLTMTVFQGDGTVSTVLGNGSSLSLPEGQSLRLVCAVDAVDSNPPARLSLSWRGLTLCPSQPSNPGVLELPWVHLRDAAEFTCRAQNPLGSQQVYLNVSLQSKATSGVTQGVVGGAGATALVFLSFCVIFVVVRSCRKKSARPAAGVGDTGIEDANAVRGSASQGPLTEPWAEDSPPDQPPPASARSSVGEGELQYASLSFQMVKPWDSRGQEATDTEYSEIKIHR
Sequence of Chromo domain-containing protein 1 (Saccharomyces cerevisiae (strain ATCC 204508 / S288c) (Baker's yeast)) (P32657 whole entry, the tested form may be a part): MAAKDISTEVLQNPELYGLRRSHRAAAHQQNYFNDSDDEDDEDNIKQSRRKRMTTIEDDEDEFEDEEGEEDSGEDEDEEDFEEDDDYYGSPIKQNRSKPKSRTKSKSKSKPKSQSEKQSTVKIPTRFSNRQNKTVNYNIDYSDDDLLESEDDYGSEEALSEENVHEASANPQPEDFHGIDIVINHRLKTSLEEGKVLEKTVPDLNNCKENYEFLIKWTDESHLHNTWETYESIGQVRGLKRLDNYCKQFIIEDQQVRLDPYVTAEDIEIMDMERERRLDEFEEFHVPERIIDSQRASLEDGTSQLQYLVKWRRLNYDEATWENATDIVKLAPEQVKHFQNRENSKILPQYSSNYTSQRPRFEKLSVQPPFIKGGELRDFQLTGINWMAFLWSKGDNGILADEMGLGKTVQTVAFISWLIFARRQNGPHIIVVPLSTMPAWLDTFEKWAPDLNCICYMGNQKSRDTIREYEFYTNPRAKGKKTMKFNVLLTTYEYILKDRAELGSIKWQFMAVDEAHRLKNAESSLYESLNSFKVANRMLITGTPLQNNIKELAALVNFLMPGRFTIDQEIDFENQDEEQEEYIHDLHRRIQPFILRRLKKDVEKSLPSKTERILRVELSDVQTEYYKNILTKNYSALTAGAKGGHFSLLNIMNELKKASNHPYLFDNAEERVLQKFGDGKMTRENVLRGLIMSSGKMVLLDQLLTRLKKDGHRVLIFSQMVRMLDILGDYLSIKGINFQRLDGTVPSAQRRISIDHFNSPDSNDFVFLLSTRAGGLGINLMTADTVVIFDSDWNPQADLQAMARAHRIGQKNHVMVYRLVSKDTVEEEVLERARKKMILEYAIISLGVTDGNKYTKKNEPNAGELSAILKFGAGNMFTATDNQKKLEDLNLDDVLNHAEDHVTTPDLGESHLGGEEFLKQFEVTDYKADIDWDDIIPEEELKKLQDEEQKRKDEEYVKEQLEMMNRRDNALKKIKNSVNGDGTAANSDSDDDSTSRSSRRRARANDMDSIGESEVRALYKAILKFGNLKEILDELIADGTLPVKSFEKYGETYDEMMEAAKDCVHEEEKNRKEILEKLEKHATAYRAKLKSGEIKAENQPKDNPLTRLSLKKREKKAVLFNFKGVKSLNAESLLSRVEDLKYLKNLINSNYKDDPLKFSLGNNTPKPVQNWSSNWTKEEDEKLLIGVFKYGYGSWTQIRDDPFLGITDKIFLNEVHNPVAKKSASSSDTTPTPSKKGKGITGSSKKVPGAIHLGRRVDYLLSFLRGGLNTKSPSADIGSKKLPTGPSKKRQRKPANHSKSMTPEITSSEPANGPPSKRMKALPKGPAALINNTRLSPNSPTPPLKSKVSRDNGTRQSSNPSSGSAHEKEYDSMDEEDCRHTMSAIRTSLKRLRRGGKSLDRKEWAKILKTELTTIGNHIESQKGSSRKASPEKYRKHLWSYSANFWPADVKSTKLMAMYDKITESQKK
Sequence of Protein translocase subunit SecA (Escherichia coli (strain K12)) (P10408 whole entry): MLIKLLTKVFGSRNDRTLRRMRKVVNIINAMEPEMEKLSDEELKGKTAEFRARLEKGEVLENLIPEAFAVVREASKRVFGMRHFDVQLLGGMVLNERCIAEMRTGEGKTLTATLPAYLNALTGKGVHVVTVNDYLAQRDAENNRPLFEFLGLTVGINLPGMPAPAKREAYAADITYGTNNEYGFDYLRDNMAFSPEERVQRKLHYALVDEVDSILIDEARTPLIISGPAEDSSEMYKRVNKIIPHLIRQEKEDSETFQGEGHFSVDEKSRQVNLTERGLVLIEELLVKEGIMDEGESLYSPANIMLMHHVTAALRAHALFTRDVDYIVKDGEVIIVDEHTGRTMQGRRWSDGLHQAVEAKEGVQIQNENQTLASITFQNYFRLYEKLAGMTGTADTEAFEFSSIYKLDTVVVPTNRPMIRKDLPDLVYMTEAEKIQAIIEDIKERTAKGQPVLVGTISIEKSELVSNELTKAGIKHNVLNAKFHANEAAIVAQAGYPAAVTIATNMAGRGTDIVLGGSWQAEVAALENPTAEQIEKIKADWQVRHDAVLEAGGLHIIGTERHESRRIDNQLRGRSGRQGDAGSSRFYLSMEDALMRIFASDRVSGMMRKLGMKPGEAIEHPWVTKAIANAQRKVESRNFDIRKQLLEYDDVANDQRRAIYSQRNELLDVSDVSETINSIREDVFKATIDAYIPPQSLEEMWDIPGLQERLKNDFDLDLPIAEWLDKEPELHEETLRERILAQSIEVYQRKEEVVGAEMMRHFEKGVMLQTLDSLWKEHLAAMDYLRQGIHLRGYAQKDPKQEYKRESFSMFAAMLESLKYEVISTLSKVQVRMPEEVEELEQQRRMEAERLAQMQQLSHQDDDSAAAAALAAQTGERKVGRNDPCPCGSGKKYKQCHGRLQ

Turning to `NC(=O)Cn1cc(NC(=O)N2CCCC2)cn1`, the Percent Effect in experiment [1] was 1.14%; in experiment [2] it was 12.8%; in [3], -7.88%; in experiment [4], -0.469%; in [5] it was 8.61%; in [6], 11.7%. Further, the Percent Effect was 19.1% in experiment [7], 5.26% in experiment [8], 18.1% in [9] and -4.77% in experiment [10].
`N#Cc1c(C2CC2)cc(-c2ccc(O)cc2)nc1N`: the Percent Effect is -6.18% in experiment [1]; 2.7% in experiment [2]; 3.32% in [3]; -1.46% in [4]; 4.54% in [5]; 23.6% in experiment [6]. The Percent Effect in experiment [7] is 48.6%; in [8], -0.532%; in [9], 7.32%; in experiment [10], -2.85%.
For the compound `Cc1cc(-c2nn(C)c(Cl)c2CN2CCOCC(O)C2)no1` (stereo not given), the Percent Effect in experiment [1] is -4.83%; in [2], 13.5%; in experiment [3], 10%; in [4] it was 4.37%; in experiment [5], 15.7%; in experiment [6] it was 13%. Further, the Percent Effect in experiment [7] was 15.5%; in experiment [8] it was 2.66%; in [9] it was 17.1%; in [10], -4.79%.
Consider `Cc1nc[nH]c1CN1CCN(C(=O)CCC(F)(F)F)[C@H]2CS(=O)(=O)C[C@H]21`, for which the Percent Effect in experiment [1] was -7.21%; in [2], 2.7%; in experiment [3], 12%; in experiment [4] it was 7.66%; in [5], 14.3%; in experiment [6] it was 15.1%. In addition, the Percent Effect is 11.2% in [7], 7.98% in [8], 12.2% in experiment [9] and -1.8% in experiment [10].
For the compound `COc1cc(C)nc(N2CCN(C(=O)CNC(C)(C)C)CC2)n1`, the Percent Effect in experiment [1] was -1.19%; in [2], 5.13%; in experiment [3], -1.55%; in experiment [4], -1.22%; in experiment [5] it was 4.51%; in [6], -3.67%. The Percent Effect is 19.9% in [7], 0.478% in experiment [8], 8.43% in experiment [9] and -2.39% in experiment [10].
Turning to `c1ccc(-c2nc(CN3CCOC(Cn4cccn4)C3)no2)cc1` (stereo not given), the Percent Effect in experiment [1] is -2.84%; in [2] it was 2.67%; in experiment [3] it was -2.67%; in experiment [4], -3.01%; in experiment [5] it was 4.43%; in experiment [6], 7.38%. For the same compound, the Percent Effect in experiment [7] is 4.88%; in experiment [8], 5.79%; in [9] it was 12.8%; in [10] it was -6.08%.
With `CS(=O)(=O)Cc1cccc(C(=O)N2CCCC(n3cccn3)C2)c1` (stereo not given), the Percent Effect in experiment [1] was -3.02%; in experiment [2], 2.56%; in [3], -5.84%; in experiment [4], -5.92%; in experiment [5] it was -1.23%; in experiment [6], 4.69%. Further, the Percent Effect in experiment [7] is 24.6%; in [8], 2.39%; in experiment [9] it was 1.21%; in experiment [10] it was -5.08%.
`CC(C)c1cc(C(=O)NCCN2CCCS2(=O)=O)n[nH]1`: the Percent Effect was -3.62% in experiment [1]; 15.4% in experiment [2]; 0.501% in experiment [3]; 0.469% in experiment [4]; 4.92% in experiment [5]; 18% in [6]. Moreover, the Percent Effect is -1.8% in experiment [7], -4.31% in [8], 18.1% in [9] and -2.98% in experiment [10].
Regarding `COc1ccc(CNCc2ccc(N3CCCCC3)nc2)cc1OC`, the Percent Effect in experiment [1] was 0.873%; in experiment [2] it was 15.4%; in experiment [3], -8.85%; in [4] it was 5.92%; in experiment [5], 2.87%; in experiment [6] it was 8.62%. The Percent Effect in experiment [7] was 2.97%; in [8] it was 8.13%; in experiment [9] it was 25.3%; in experiment [10], -9.53%.
With `CC(=O)NC1CCCN(C(=O)NCc2cccnc2N(C)C)C1` (stereo not given), the Percent Effect in experiment [1] is -1.76%; in experiment [2] it was 16%; in [3] it was 3.66%; in experiment [4], 0.402%; in [5], 6.65%; in experiment [6], 11.4%. Also, the Percent Effect was 11.5% in experiment [7], 8.95% in [8], 15.4% in experiment [9] and -11.3% in experiment [10].
Take `CC(C)c1nc(C2CCCN(Cc3nnc(C4CC4)o3)C2)no1` (stereo not given): the Percent Effect in [1] was 3.18%; in [2] it was -2.67%; in experiment [3] it was 5.21%; in experiment [4], 0%; in [5] it was 4.88%; in [6], 0.933%. Also, the Percent Effect is 4.85% in experiment [7], -1.58% in experiment [8], -2.56% in [9] and -1.26% in [10].
`Cc1[nH]c(=O)c(C#N)cc1C(=O)N1C[C@@H](CN2CCCC2)C[C@H](CO)C1`: the Percent Effect was -6.79% in [1]; -8.11% in [2]; -1.68% in experiment [3]; -2.81% in experiment [4]; 3.85% in [5]; -5.82% in experiment [6]. Further, the Percent Effect in [7] is 21.2%; in experiment [8] it was -0.532%; in experiment [9], -2.44%; in experiment [10] it was 2.93%.

For the origin of these results see ChEMBL document CHEMBL3988442, “University of Dundee, Small-Polar-MMV Screening Library” (2021).
